# Peg3 imprint: induces erasure of genomic imprints in mouse ES cells. mouse ES Peg3-LacZ reporter, beta-gal luminescence, 40 h. Potency, µM (top dose mostly 60.7 µM), for the others: at the highest dose activity change, positive = activation, usual class: activators. hit rate 0.02% among 110,000. AID 1948
#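 Imprint erasure is scored as LacZ activity from the silenced maternal Peg3 allele in feeder-free female ES cells cultured 40 h with LIF. Luminescence is normalized to in-plate negative controls and fitted to the Hill equation.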
# p53ts 39C tox: p53ts cell cytotoxicity, nonpermissive temperature | H1299-p53A138V viability at 39C, ATP luminescence, 24 h | Potency, µM (titrated, usually from 46.1 µM), for inactives: at the highest dose activity change, negative = cell killing, actives largely listed as cytotoxic | hit rate 1.5% among 130,000 | AID 902; further: on the % scale 0 is the no-effect control and ±100 the full control effect; nearly all actives have a fitted effect of over 55% in size
# IkB sig inh: inhibitors of IkB signaling in ABC-DLBCL cells. AID 445. ABC-DLBCL IkBa-CBG/CBR dual luciferase ratio, 4 h; response scale: scaled: untreated 0%, proteasome inhibitor 100%. Potency, µM (top dose mostly 57.1 µM), without a hit: at the top dose IkBa stabilization activation. hit rate 0.04% among 110,000; active means well fitted curve in the direction sought with a large enough effect in the signal ratio, not every such curve was filed as active; inconclusive means small, poorly fitted or top-dose-only effect, or a change in a side signal; the % refers to the signal ratio;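 further: the direction sought is a rising ratio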
#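 Luminescence ratio of IκBα-fused green versus native red beetle luciferase in OCI-Ly3 cells, 4 h post-doxycycline with compound; red signal alone, scaled from basal (0%) to zero light (-100%), flagged nonspecific or cytotoxic effects.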
# p53ts 32C tox: kills p53ts cells at the permissive temperature. Potency, µM (titrated, usually from 46.1 µM), for the others: at the top dose activity change, negative = cytotoxicity, usual class: cytotoxic. hit rate 0.93% among 130,000. H1299-p53A138V at 32C, ATP luminescence viability, 24 h;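 further: 0% = DMSO and -100% = full killing by reference compound; nearly all actives have a fitted effect of over 55% in size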
#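 ATP-content luminescence (ATPlite) read-out after 24 h compound exposure at 32C in H1299-p53A138V cells (600/well). Tested up to 46 uM. Normalized to DMSO (0%) and 100 uM tamoxifen (100% killing); Hill-fit AC50.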
# An asterisk follows results filed as active; ? = inconclusive; . = no result shown; [ ] = dose if it differs, or a comment. Compounds with a hit are over-represented: about 1.6% of the library has one in this group of screens. Unless noted, the call rests on the fitted dose curve; in most records, active means well fitted curve in the direction sought with a large enough effect; inconclusive means small, poorly fitted or top-dose-only effect, or another doubt; inactive means no such curve, though single readings can be large; an effect the other way counts as inactive or inconclusive. Potency means the concentration at half of the fitted maximal effect.
SMILES,Peg3 imprint,p53ts 39C tox,IkB sig inh,p53ts 32C tox
O=C(Nc1ccc2oc(-c3cc(Br)ccc3Cl)nc2c1)c1cc2ccccc2o1,-2%[10.9 µM],5µM*,-1%,?
C=Cc1ccc(Cn2c(C(=O)O)c(CNCc3ccccc3)c3ccc(C)cc32)cc1,3%[10.9 µM],16µM*,?,?
O=C(/C=C\Nc1ccccn1)c1ccc(Cl)cc1,-85%,13µM*,?,7.9µM*
O=C(NCC1CCN(Cc2ccccc2F)CC1)Nc1ccc(F)c(Cl)c1,-13%[10.9 µM],-26%,?,9%
Oc1ccc(Cc2nccc3cc(O)c(O)cc23)cc1O,4%[10.9 µM],5%[9.22 µM],1%[11.4 µM],6%[9.22 µM]
O=C(NC1CCCC1)c1ccc(CSc2nc3cccnc3n2Cc2ccc(F)cc2)cc1,.,.,.,4%
CCCOc1ccccc1C(=O)N1CCCCC1CCN1CCCCC1 (configuration not stated),-10%[10.9 µM],22µM*,1%,-3%
COc1ccc(-c2cc(=O)c3ccccc3[nH]2)cc1,-33%[97.3 µM],.,.,.
COC(=O)c1ccc2c(=O)n(CCCCCC(=O)N3CCN(c4cc(Cl)ccc4C)CC3)c(=O)[nH]c2c1,-11%[10.9 µM],4µM*,0%,6.3µM*
COc1ccc(Nc2ccc3c(c2)=NC2(CCCCC2)[N+]=3[O-])cc1,-30%,6.3µM*,?,5µM*
O=C(Nc1cccc(-c2nnc(-c3ccccc3)o2)c1)c1ccc(Br)o1,-23%,25µM*,?,?
CC(=O)O[C@H]1CC[C@]2(C)C(=CC[C@H]3[C@H]4C[C@H]5O[C@]6(CC[C@H](C)CN6)[C@H](C)[C@@H]5[C@]4(C)CC[C@@H]32)C1,-2%[10.9 µM],4%[9.22 µM],1%[11.4 µM],6%[9.22 µM]
Cc1cccn2cc(-c3ccc(F)cc3)nc12,-82%,?,5%,?
CC(C)c1ccc2oc(-c3cc(N)ccc3O)nc2c1,-70%,16µM*,?,13µM*
COC(=O)c1ccc2c(=O)n(CCCCCC(=O)N3CCN(c4ccccc4)CC3)c(=O)[nH]c2c1,-8%,?,?,?
O=C(Cn1nnc(-c2ccc3c(c2)OCO3)n1)N1CCOCC1,-5%,6%,-1%,6%
CC(=O)[C@]1(O)CC[C@@H]2[C@H]3C[C@@H](C)C4=CC(=O)CC[C@@]4(C)C3[C@@H](O)C[C@]21C (some centres not stated),-14%[10.9 µM],.,.,.
Fc1ccccc1-c1nc(-c2ccccc2)no1,-59%,0%,3%,-21%
O=C1[C@H]2[C@H]3C=C[C@@H](C4[C@H]3[C@@H]3C(=O)N(CN5CCSCC5)C(=O)[C@H]43)[C@H]2C(=O)N1CN1CCSCC1 (some centres not stated),-6%[10.9 µM],.,.,.
COc1cc2oc(-c3ccccc3)cc(=O)c2cc1O,-11%,7.9µM*,?,?
O=C(Nc1ccc(N2CCCCC2)cc1)c1ccccc1,.,13µM*,.,5µM*
Cc1cccc(OCCCCn2c(C3CC(=O)N(c4ccccc4Cl)C3)nc3ccccc32)c1 (configuration not stated),-3%[10.9 µM],16µM*,-2%,?
O=C(Nc1ccccn1)c1cc2ccccc2o1,.,5µM*,.,4.5µM*
O=C1C[C@H]2C(=O)[C@@H]1[C@@H](C(=O)O)[C@H]2C(=O)O,-15%[10.9 µM],-4%[9.22 µM],0%[11.4 µM],-3%[9.22 µM]
Nc1ccc(-c2ccc3ccccc3n2)cc1,-80%,?,.,?
SMILES,Peg3 imprint,p53ts 39C tox,IkB sig inh,p53ts 32C tox
O=C(Nc1ccc(OCc2cc(=O)n3c4c(sc3n2)CCCC4)cc1)c1ccccc1,-7%[10.9 µM],6%,-1%,6%
COc1cc(/C=C/C(=O)c2cccs2)cc(OC)c1OC,-31%,?,.,6.3µM*
COc1cc(NS(=O)(=O)c2ccc(-c3cc(C)no3)cc2)cc(OC)c1,-18%[10.9 µM],-17%,?,19%
Nc1nc(SCc2ccc([N+](=O)[O-])cc2)c2ncn([C@@H]3O[C@@H](CO)[C@@H](O)[C@H]3O)c2n1,.,-12%,0%,-13%
O=C(NCc1cccc(F)c1)c1ccc(NC(=O)c2nsc3ccccc23)cc1,7%[10.9 µM],10µM*,?,11µM*
N#Cc1c(NC(=O)c2nc3ncccn3n2)sc2c1CCCCC2,-12%,13µM*,1%,13µM*
FC(F)(F)c1cc(CO[C@@H]2CCCN[C@H]2c2ccccc2)cc(C(F)(F)F)c1,.,20µM*,-7%,?
COc1cccc(-c2ccc3c(N)c(C(=O)c4ccc(Br)cc4)sc3n2)c1,-13%[10.9 µM],13µM*,0%,?
O=C(/C=C/c1c(C(=O)O)[nH]c2cc(Cl)cc(Cl)c12)Nc1ccccc1,-11%,3%,.,-7%
Cc1ccc(CSc2ncc(Cl)c(C(=O)Nc3nc4ccc(C)cc4s3)n2)cc1,-11%[10.9 µM],-14%,?,-2%
O=c1/c(=C\c2ccc3c(c2)OCO3)sc2n1CCCN=2,-81%,13µM*,?,13µM*
O=C(O)CCCC[C@H]1CCSS1,.,5%,2%,-6%
Cc1ccccc1-c1nc(Nc2ccncc2)c2ccccc2n1,-15%,-8%,-6%[11.4 µM],5%
CC(=O)Nc1ccc(NC(=O)c2cc(-c3ccc4c(c3)OCCO4)on2)cc1,-12%[10.9 µM],1.6µM*,0%,?
Cc1ccc(CS(=O)(=O)c2ncc(Cl)c(C(=O)Nc3nc4ccc(F)cc4s3)n2)cc1,-25%[10.9 µM],16µM*,?,13µM*
CC(=O)Nc1cccc(NC(=O)CSc2ncc(-c3ccc(Cl)cc3)n2Cc2ccco2)c1,-15%,13µM*,?,?
CCOC(=O)c1cc(-c2ccccc2)n(CCC(=O)Nc2ccc(Cl)c(C(F)(F)F)c2)c1C,-16%[10.9 µM],?,-1%,?
CCNc1ncc2nc(C)c(=O)n(CCc3ccccc3)c2n1,-11%,-14%,-2%[11.4 µM],3%
Cc1cccc(CSc2nc3cccnc3n2Cc2ccc(C(=O)NCc3ccco3)cc2)c1,.,.,.,-18%
CC(=O)O[C@]12CC[N@+]3(C)CCCC[C@@H]3[C-]1Nc1ccccc12,-11%[10.9 µM],-8%[9.22 µM],0%[11.4 µM],-3%[9.22 µM]
COc1cc(/C=C(\C#N)c2nc3ccc(C)cc3[nH]2)ccc1OCc1ccc(C)cc1,-24%[10.9 µM],4µM*,?,16µM*
COc1ccc(C2=CC(c3cc(Br)ccc3F)n3c(nc4ccccc43)N2)cc1 (configuration not stated),-17%[10.9 µM],10µM*,23%,16µM*
CC1CCN(C(=O)COC(=O)c2n[nH]c3ccccc23)CC1,-42%,10µM*,8%,?
CC(C)=C[C@H]1[C@@H](COC(=O)c2cc3c(cc2Cl)OCO3)C1(C)C,8%[10.9 µM],-11%[9.22 µM],-1%[11.4 µM],4%[9.22 µM]

# Bioassay records: PubChem BioAssay, National Center for Advancing Translational Sciences (NCATS)
